Pf growth 48h: inhibits P. falciparum growth in the first generation, 48 h. P. falciparum luciferase growth in erythrocytes, 48 h. Potency, µM (highest dose often 28.7 µM), for inactives: top-dose activity change, negative = inhibition, hits mostly inhibitors. actives 5.9% (n = 310,000); also: potency is read from the fitted curve at half-maximal effect; % is scaled to controls: 0 for no effect and ±100 for the full control effect
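Erythrocytes infected with P. falciparum carrying an integrated firefly luciferase reporter (2% hematocrit, 0.1% parasitemia final) were exposed to compounds in RPMI 1640 with 0.5% Albumax at 37 C, 5% CO2. Growth inhibition was scored as reduced luminescence.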
CHX counter: counter-screen hit for Shiga toxin inhibitors, cycloheximide; actives 12% (n = 300,000); cell reporter, cycloheximide protein synthesis inhibition counterscreen; max response, %; AID 2314; in the data active = max response mostly above about 13%, no sharp cut-off; inactive = mostly below about 14%; also: read at 38.3 µM for the half of the compounds with a filed dose; 0% is about no effect
Pf growth 96h: inhibits malaria parasite growth, 96 h; P. falciparum luciferase reporter growth, 96 h; Potency, µM (highest dose often 28.7 µM), inactives show at the highest dose activity change, negative = inhibition, most hits filed as inhibitors; actives 6.9% (n = 320,000); also: potency is read from the fitted curve at half-maximal effect; % is scaled to controls: 0 for no effect and ±100 for the full control effect
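Delayed-death screen, second-generation endpoint: infected erythrocytes, 2% hematocrit, 0.05% parasitemia final; 96 hours at 37 C, 5% CO2; luciferase detection reagent; luminescence decrease equals reduced growth.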
SARS PLpro yeast: blocks SARS-CoV papain-like protease in a yeast assay; S. cerevisiae expressing SARS-CoV PLpro, growth rescue; Potency, µM (series often up to 32.9 µM), inactives show at the top dose activity, positive = growth rescue, actives largely listed as activators; actives 0.19% (n = 330,000); calls by dose curve; also: potency is read from the fitted curve at half-maximal effect; 0% is about no effect; nearly all actives have a fitted effect of over 55% in size
AMA1 RON2 block: disrupts binding of P. falciparum AMA1 to RON2; AlphaScreen AMA1-biotinylated RON2 peptide binding; Potency, µM (top dose mostly 58.2 µM), inactives show at the top dose activity change, negative = inhibition, hits mostly inhibitors; actives 0.2% (n = 360,000); AID 720542;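 also: potency is read from the fitted curve at half-maximal effect; 0% = vehicle wells and -100% = peptide control; nearly all actives have a fitted effect of over 45% in size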
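AMA1 (3D7) with his tag at 25 nM final met compounds first, then biotinylated RON2 peptide at 25 nM; detection used donor plus acceptor beads, 10 µg/mL apiece, read by AlphaScreen after 30 min at room temperature.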
Shiga inhibitor: inhibitors of Shiga toxin in Vero cells; actives 9.2% (n = 290,000); inhibition, % at 38.7 µM; Vero cells, Shiga toxin protein synthesis inhibition reporter; in the data active = inhibition mostly above about 28%, no sharp cut-off; inactive = mostly below about 43%; also: 0% is about no effect
An asterisk follows results filed as active; i = inactive; u = inconclusive; x = no result given; [ ] = another dose, or the depositor's remark. Only some compounds are listed: those with a hit (about 19% of all), similar ones and a draw of the others. Unless noted, calls follow the shape of the dose curve; as a rule, active = well fitted curve in the direction sought with a large enough effect; inconclusive = small, poorly fitted or top-dose-only effect, or another doubt; inactive = no such curve, though single readings can be large; an effect the other way counts as inactive or inconclusive.

SMILES | Pf growth 48h | CHX counter | Pf growth 96h | SARS PLpro yeast | AMA1 RON2 block | Shiga inhibitor
Cc1cn([C@H]2C[C@H](O)[C@@H](CCC(=O)NCc3ccccc3)O2)c(=O)[nH]c1=O | x | x | x | x | 5.4% | x
CCCC1=Nc2cc(C(=O)N3CCC(C(=O)OCC)CC3)ccc2Sc2ccccc21 | 8.28µM* | -1.5 | 9.28µM* | -3.7% | -19.5% | -9.5
Cc1cccc(-c2nc3cc([N+](=O)[O-])ccc3o2)c1 | 159.6% | 36.4* | 5.4% | -0.1% | 0.0% | 92.2*
COc1ccc(CC(=O)Nc2ccc(S(=O)(=O)N3CCCC3)cc2)cc1OC | x | x | x | 13.4% | 3.9% | x
C=CCN1C(=O)NC(=O)/C(=C/c2c(CCN(C)C(=O)c3ccccc3)cc3c(c2OC)OCO3)C1=O | u | -1.1 | -15.4% | -1.0% | -0.7% | -2.9
Cc1[nH][nH]c(=O)c1C(c1cc(Br)ccc1O)c1c(C)[nH][nH]c1=O | u | -3.5 | 2.0% | -0.3% | 21.7% | 3.2
COC(=O)c1c(NC(=O)CSc2nnc(C)c(=O)[nH]2)sc(C)c1C | 11.0% | 2.6 | 28.9% | -1.2% | 6.1% | -9.7
O=C(COc1ccc(C(=S)N2CCC(Cc3ccccc3)CC2)cc1)N1CCOCC1 | -30.6%[5.75 µM] | -2.8 | u | -1.4% | -10.5% | -3.0
CCN1CCc2nc3sc(C(=O)N4CCc5ccccc5C4)c(N)c3cc2C1 | u | -2.3 | 38.9% | -0.7% | -16.1% | 11.1
COc1ccc(C2=CC(=O)OC3(CCCCC3)O2)cc1 | 4.15µM* | 6.4 | u | -10.8% | -5.7% | 17.8
CN(Cc1ccccc1)C1=CC(=[N+]2CCCCC2)CC(C)(C)C1 | 0.37µM* | 7.8 | 0.329µM* | -4.3% | 0.0% | -4.0
CCOC(=O)/C(=N\Nc1ccccc1)S(=O)(=O)c1ccccc1 | x | 22.1 | 0.0% | -0.3% | -19.3% | 25.3
COc1ccccc1/C=C/C(=O)Nc1ccc(S(=O)(=O)Nc2cc(C)on2)cc1 | 2.6% | 2.6 | u | 1.9% | 0.7% | 10.6
S=C1Nc2ccccc2CS1 | x | x | x | x | 101.1% | x
CCOC(=O)C1=C(Nc2cccc(Cl)c2)OCC1=O | -26.1% | -3.9 | 9.28µM* | -10.8% | -0.5% | 7.2
C=CCSc1nc(N)c2c3c(sc2n1)CN(C)CC3 | u | 21.3* | 2.08µM* | -0.1% | -8.1% | 12.3
O=C(NCc1ccncc1)C1CCN(S(=O)(=O)c2cccc(C(F)(F)F)c2)CC1 | -3.7% | -4.3 | u | 2.0% | 9.8% | -7.5
Cc1c(Cl)cccc1NC(=S)NCc1cccn1C | 7.9% | 51.6* | -7.9% | 27.3% | 63.8% | -8.6
Cc1nn(CC(=O)Nc2ccc(C(=O)N3CCCC3)cc2)c(=O)c2ccccc12 | 5.7% | -1.9 | 9.28µM* | 1.8% | 0.1% | -10.8
COc1ccc(CCNS(=O)(=O)c2cnc(Cl)c(Br)c2)cc1OC | -12.2% | -0.7 | u | 0.4% | -2.6% | 20.8
COc1cccc(-n2c(C)c3c(OC)cccc(=O)c3c2C)c1 | 4.15µM* | 8.2 | u | 2.0% | u | -18.4
COc1ccc(-n2nc(C(=O)NCC(=O)N3CCOCC3)c3ccccc3c2=O)cc1OC | 31.1% | -2.4 | u | -2.5% | -1.5% | -7.6
C=C(C)[C@H]1CC=C(CO)CC1 | x | 4.4 | x | x | x | 21.7
CC[C@@H](C)C(C(=O)N1CCN(C(=O)OC(C)(C)C)CC1)n1cc(-c2cn([C@@H](C)C(=O)N3CCN(C(=O)OC(C)(C)C)CC3)nn2)nn1 (stereo partly drawn) | u | -3.2 | u | -0.8% | -0.1% | -5.9
CC1=C(C(=O)N2CCCCCC2)CC(CC(=O)NCCCN(C)C)C(=O)N1Cc1ccc(F)cc1 (stereo not drawn) | x | x | x | x | 2.1% | x
SMILES | Pf growth 48h | CHX counter | Pf growth 96h | SARS PLpro yeast | AMA1 RON2 block | Shiga inhibitor
Cc1cccc2nc3ccccc3nc12 | 422.5% | 16.8* | -28.2% | -0.1% | -5.2% | 46.1
CN1c2ccccc2C(C)(C)C12C=Cc1cc(O)ccc1O2 (stereo not drawn) | u | 20.6* | u | -3.7% | u | 54.4
O=C(Nc1ccc2c(c1)OCO2)NC1CCN(Cc2ccccc2)CC1 | u | 35.8* | x | -1.2% | -8.3% | 41.2*
Cc1csc(NC(=O)c2cncc(Br)c2)n1 | i | 53.2* | i | 0.9% | -5.1% | 56.7
CN(C)CC(O)CN1C(=O)N(CN2C(=O)N(CC(O)CN(C)C)C(=O)C2(C)C)C(C)(C)C1=O (stereo not drawn) | 3.0% | -3.0 | 15.9% | 1.3% | 16.5% | 18.5
Cc1cccnc1NC(=S)Nc1ccc(Br)cc1Cl | 288.0% | 78.8* | u | 0.3% | 61.4% | 126.2*
Cn1c(CNc2ccc(Br)cc2)nc2ccccc21 | 34.1% | 39.7* | 17.7% | -4.5% | 1.3% | 114.0*
O=C(NCCCN1CCOCC1)c1cc2c(=O)[nH]c3ccccc3c2s1 | 16.6% | -2.7 | u | 4.7% | -15.1% | 4.9
Cc1ccc(NC(=O)N2CCCC2C(=O)NCc2ccccc2Cl)cc1 (stereo not drawn) | -10.4% | 0.5 | 2.62µM* | -0.5% | -5.7% | -7.5
CCOC(=O)c1nc2c(ccc3ccccc32)cc1C | 39.3% | 17.4* | 44.2% | -0.4% | 7.2% | 41.5*
c1ccc(-c2c[n+]3c(n2-c2ccccc2)SCC3)cc1 | 1.65µM* | 5.5 | 0.415µM* | -0.1% | 22.9% | 18.6
COc1ccc(C(=O)Nc2cc(C(=O)NCCc3ccccc3)ccc2Cl)cc1 | -1.9% | 29.5* | x | -7.4% | -3.7% | 34.6
COc1ccc(-c2noc(-c3ccccc3C(=O)NCc3ccco3)n2)cc1OC | -25.6% | 8.4 | 151.6% | 1.2% | -1.8% | 1.7
COC(=O)c1ccccc1NC(=O)C1CC(=O)N(c2ccc(F)cc2)C1 (stereo not drawn) | u | -1.4 | x | 5.8% | 4.7% | 2.6
Cc1ccccc1NC(=O)/C(=C/c1ccco1)c1ccccc1 | x | 1.5 | u | -5.1% | -6.3% | -2.6
COc1ccc(-c2nc(N3CCN(S(=O)(=O)c4ccccc4)CC3)c3ccccc3n2)cc1 | x | 17.9 | x | x | x | 47.8
O=[N+]([O-])c1cc2c(c(CSc3ncccn3)c1)OCOC2 | 58.1% | 21.3* | 57.0% | -0.1% | -6.7% | 60.3
COc1ccc(C(=O)NCCSc2ccccn2)cc1 | -19.1% | 32.2* | u | -2.3% | 2.1% | 52.8*
O=c1c(S(=O)(=O)c2ccc(Cl)cc2)cn(Cc2ccccc2)c2ccc(F)cc12 | u | -4.2 | 11.7µM* | -4.4% | 15.7% | -9.7
C[C@@H]1NC(=O)[C@H](CCCN=C(N)N)NC(=O)c2cc([N+](=O)[O-])cc(I)c2OCC[C@@H](C(N)=O)NC1=O | 18.1% | -3.3 | -5.6% | 15.0% | x | -17.9
O=C(Nc1ccccc1)c1cc(-c2ccccc2Cl)no1 | -54.4% | 47.1* | -21.4% | -20.5% | 6.9% | 121.9*
CCC(C)c1ccc(NC(=O)c2cccs2)cc1 (stereo not drawn) | x | 30.5* | u | -20.5% | 9.9% | 58.7*
Cc1nn(-c2ccc(Cl)cn2)c2c1C(=O)CC(C)(C)C2Br (stereo not drawn) | x | x | x | x | -9.6% | x

Bioassay records: PubChem, National Center for Advancing Translational Sciences (NCATS)
